# Biological target: SSR4
# Assay: pooled miR-30 sensor sort-seq; sequence = guide strand
# Conditions: shRNA
# Also: reference of the scale not given here.
row,Sequence,sensor-assay potency score (higher = more potent)
1,TAACCTCATAGGTGCCTGCGTG,-0.73
2,TCGTCGAAGAATCTAACCTCAT,-1.5
3,TCGAGTGACAGGGAATTGTTTT,-0.927
4,TCTCAGTGGAAATGACAGCGTC,-0.63
5,AAGTAGTAGATCACAAGGCCGA,-0.597
6,TAGATCACAAGGCCGATCGCCG,-0.829
7,TAGTAGGAAGGGGTGATCTGGG,-0.671
8,TCAGAAGTGGTGTAGTAGGAAG,-1.28
9,TATTCCTCTGAGCCTTCCTGAG,-1.63
10,TGACTGTAAACAGAGGCGGGAT,-0.672

# Biological target: SSTR1
# Assay: as above
# Conditions: shRNA
row,Sequence,sensor-assay potency score (higher = more potent)
1,TTTAGGATGTAGATGTTGGTGG,-0.196
2,TAGATGACCATAGAGTTCCCAC,-0.705
3,TTAGATCTTTCTCAAGTCCAAC,-1.71
4,TTGGAAGTCTTCCACACTGTAG,-0.86
5,TTCAATAGTGATTTTAACCATT,-0.629
6,TGAGTTGTTAATGAGTTCGTGA,-0.0506
7,TATCATTTATGTATTATCCTAA,-0.0617
8,TTGGTCTTTGAAAACGCGCAGT,-0.784
9,TAAATTTGTATCCTCTTAGAAG,-1.31
10,TAAACAAGAAAATAACTTCTTA,-0.323
11,TAAGGTGATCTTGCGCTCCGAG,0.115
12,TTTTGAGATACACTGGAGCAGG,-0.72

# Biological target: SSU72
# Assay: as above
# Conditions: shRNA
row,Sequence,sensor-assay potency score (higher = more potent)
1,ATAAACATTGGGCTTGTCGGGA,-0.564
2,TCATACACTCTCTCTTCGCAAG,-1.24
3,TTTGAAATCATAAACATTGGGC,0.0382
4,AACTTTGTAATCAATATCCTGC,0.0512
5,TCGTTCTCCATGTCTTCCGTGT,-0.416
6,TAGAGTTCTTTGTCTTTCCTAA,-0.0441
7,TAAACATTGGGCTTGTCGGGAG,-0.587
8,TTGTACATCTGGTCATATGTGG,0.225
9,AAGAAGATCATTGTACATCTGG,0.705
10,TTTCCTAAGAAGATCATTGTAC,0.179
11,ATGAACAACAGGAAGCTCCAGA,-0.247
12,TTCTGGAATCTTTCTGGCCGGG,-0.713

# Biological target: SSX3
# Assay: as above
# Conditions: shRNA
row,Sequence,sensor-assay potency score (higher = more potent)
1,TTTGGGTCCAGATATCATGTTA,-0.75
2,CATCTGAGGACGTTGAACCTGA,-0.724
3,TATTACGCATGAAAGATGGGAG,0.05
4,TAACAGAATGACACACTTCAAG,-1.11
5,TTTCTCCGAGACTTTCATCTTT,-0.136
6,TATCATGTTAATCTTCTCAGAG,-0.0343
